# Test results from PubChem BioAssay (Tox21).
# Unmarked numbers belong to inactive results. Results filed as inconclusive are left out. A call without a number means that no potency is given here. Activity calls are given as the source filed them. Calls come from the whole dose curve; as a rule, active = well fitted curve in the direction sought with a large enough effect in the repeat runs; inconclusive = weak or mixed curves; inactive = no such curve, though single readings can be large; an effect the other way counts as inactive or inconclusive.
# Assays:
# [1] = qHTS RealTime-Glo MT Cell Viability Assay in HEK293 cells - 16 hour (AID 1224872); note: nearly all actives have a fitted effect of over 50% in size; note: potency is the fitted concentration of half-maximal effect
# Method in brief: (§1)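 Cells + reagent dispensed (600 cells/well, HEK293) → 5 h at 37 C/5% CO2 → 23 nL compound in DMSO pinned → 40 h at 37 C → luminescence read at 0, 8, 16, 24, 32, 40 h.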
# [2] = qHTS RealTime-Glo MT Cell Viability Assay in HepG2 cells - 8 hour (AID 1224873); note: nearly all actives have a fitted effect of over 55% in size
# Method in brief: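 HepG2 cells mixed with RealTime-Glo MT reagents (NanoLuc plus cell-permeant prosubstrate) were seeded at 600 cells/well, incubated 5 h at 37 C/5% CO2, then pinned with compounds in DMSO; nonlytic luminescence tracked viability during 40 h treatment.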
# [3] = qHTS RealTime-Glo MT Cell Viability Assay in HEK293 cells - 40 hour (AID 1224874); conditions: RealTime-Glo luminescence; max response: hits give low values; note: nearly all actives have a fitted effect of over 50% in size; note: potency is the fitted concentration of half-maximal effect
# Method in brief: (§2)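 Real-time viability in HEK293: signal arises when living cells convert a prosubstrate for NanoLuc in the medium, so luminescence tracks viable cell number. Compound (23 nL, DMSO) added 5 h post-seeding; kinetic reads at 0–40 h, 37 C.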
# [4] = A CellTox Green Cytotoxicity Assay to monitor cytotoxicity in HEK293 cells - 24 hour (AID 1224875); note: series mostly up to about 77 µM; nearly all actives have a fitted effect of over 45% in size
# Method in brief: (§3)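 Cells (HEK293, 600/well) and dye reagent are dispensed together. After 5 h at 37 C, 23 nL compound is pinned in. Plates stay at 37 C for 40 h with fluorescence read at 0h, 8h, 16h, 24h, 32h and 40h.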
# [5] = qHTS RealTime-Glo MT Cell Viability Assay in HepG2 cells - 32 hour (AID 1224877); note: nearly all actives have a fitted effect of over 55% in size
# Method in brief: (§4)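 Real-time, nonlytic viability: 600 HepG2 cells/well mixed with NanoLuc enzyme plus prosubstrate; 5 h settle, compound (DMSO) added by pintool; luminescence monitored over 40 h at 37 C.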
# [6] = A CellTox Green Cytotoxicity Assay to monitor cytotoxicity in HepG2 cells - 24 hour (AID 1224878); note: nearly all actives have a fitted effect of over 45% in size
# Method in brief: (§5)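 Cells and non-lytic dye reagent are dispensed together (600 HepG2 cells/well) and incubated 5 h before DMSO compound transfer. Kinetic fluorescence is then recorded in the same wells during 40 h at 37 C.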
# [7] = A CellTox Green Cytotoxicity Assay to monitor cytotoxicity in HepG2 cells - 40 hour (AID 1224879); note: nearly all actives have a fitted effect of over 40% in size
# Method in brief: as §5
# [8] = qHTS RealTime-Glo MT Cell Viability Assay in HEK293 cells - 0 hour (AID 1224880); note: top concentration of the series differs between compounds; nearly all actives have a fitted effect of over 45% in size
# Method in brief: as §2
# [9] = A CellTox Green Cytotoxicity Assay to monitor cytotoxicity in HEK293 cells - 32 hour (AID 1224881); note: nearly all actives have a fitted effect of over 40% in size
# Method in brief: as §3
# [10] = A CellTox Green Cytotoxicity Assay to monitor cytotoxicity in HepG2 cells - 0 hour (AID 1224882); note: nearly all actives have a fitted effect of over 35% in size
# Method in brief: as §5
# [11] = A CellTox Green Cytotoxicity Assay to monitor cytotoxicity in HepG2 cells - 32 hour (AID 1224883); note: nearly all actives have a fitted effect of over 50% in size
# Method in brief: as §5
# [12] = A CellTox Green Cytotoxicity Assay to monitor cytotoxicity in HEK293 cells - 8 hour (AID 1224884); note: nearly all actives have a fitted effect of over 35% in size
# Method in brief: as §3
# [13] = qHTS RealTime-Glo MT Cell Viability Assay in HepG2 cells - 16 hour (AID 1224885); note: nearly all actives have a fitted effect of over 50% in size
# Method in brief: as §4
# [14] = qHTS RealTime-Glo MT Cell Viability Assay in HEK293 cells - 24 hour (AID 1224886); note: nearly all actives have a fitted effect of over 50% in size; note: potency is the fitted concentration of half-maximal effect
# Method in brief: as §1
# [15] = qHTS RealTime-Glo MT Cell Viability Assay in HEK293 cells - 8 hour (AID 1224887)
# Method in brief: as §2
# [16] = A CellTox Green Cytotoxicity Assay to monitor cytotoxicity in HEK293 cells - 16 hour (AID 1224888); note: nearly all actives have a fitted effect of over 35% in size
# Method in brief: as §3
# [17] = A CellTox Green Cytotoxicity Assay to monitor cytotoxicity in HepG2 cells - 8 hour (AID 1224890); note: nearly all actives have a fitted effect of over 45% in size
# Method in brief: as §5
# [18] = qHTS assay to identify small molecule antagonists of the estrogen receptor alpha (ER-alpha) signaling pathway using the BG1 cell line in the presence of 0.1 nM 17-beta-estradiol - cell viability counter screen (AID 1259241); note: nearly all actives have a fitted effect of over 40% in size
# Method in brief: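 Cells were plated and left 24 hr, compounds in DMSO were pinned in, 17beta-estradiol was added to 0.1 nM final, and after 22 hr CellTiter-Fluor reagent was added for 30 min before fluorescence was read.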
# [19] = A CellTox Green Cytotoxicity Assay to monitor cytotoxicity in HepG2 cells - 16 hour (AID 1224876); note: nearly all actives have a fitted effect of over 45% in size
# Method in brief: as §5
# [20] = qHTS RealTime-Glo MT Cell Viability Assay in HepG2 cells - 0 hour (AID 1224889); note: nearly all actives have a fitted effect of over 50% in size
# Method in brief: as §4
structure (smiles),measurement,setting,value
CC1(C)O[C@@H]2C[C@H]3[C@@H]4CCC5=CC(=O)C=C[C@]5(C)[C@H]4[C@@H](O)C[C@]3(C)[C@]2(C(=O)CO)O1,Potency,[1],inactive
same,Potency,[2],inactive
same,max response,[3],-1.67%
same,Potency,[4],inactive
same,Potency,[5],inactive
same,Potency,[6],inactive
same,Potency,[7],inactive
same,Potency,[8],inactive
same,Potency,[9],inactive
same,Potency,[10],inactive
same,Potency,[11],inactive
same,Potency,[12],inactive
same,Potency,[13],inactive
same,Potency,[14],inactive
same,Potency,[15],inactive
same,Potency,[16],inactive
same,Potency,[17],inactive
same,Potency,[18],inactive
C[N+]1(C)CCC(=C(c2ccccc2)c2ccccc2)CC1,Potency,[1],inactive
same,Potency,[2],inactive
same,max response,[3],7.64%
same,Potency,[4],inactive
same,Potency,[19],inactive
same,Potency,[6],inactive
same,Potency,[8],inactive
same,Potency,[10],inactive
same,Potency,[11],inactive
same,Potency,[12],inactive
same,Potency,[13],inactive
same,Potency,[14],inactive
same,Potency,[15],inactive
same,Potency,[16],inactive
same,Potency,[20],inactive
same,Potency,[17],inactive
CC1=NN(c2ccc(C(=O)O)cc2)C(=O)C1,Potency,[1],inactive
same,Potency,[2],inactive
same,max response,[3],-25.1%
same,Potency,[4],inactive
same,Potency,[5],inactive
same,Potency,[6],inactive
same,Potency,[7],inactive
same,Potency,[8],inactive
same,Potency,[9],inactive
same,Potency,[10],inactive
same,Potency,[11],inactive
same,Potency,[12],inactive
same,Potency,[13],inactive
same,Potency,[14],inactive
same,Potency,[15],inactive
same,Potency,[16],inactive
same,Potency,[20],inactive
same,Potency,[17],inactive
same,Potency,[18],inactive
CCCCC(CC)COC(=O)COc1ccc(Cl)cc1C (stereo not given),Potency,[1],inactive
same,Potency,[2],inactive
same,max response,[3],14.7%
same,Potency,[4],inactive
same,Potency,[19],inactive
same,Potency,[6],inactive
same,Potency,[7],inactive
same,Potency,[8],inactive
same,Potency,[9],inactive
same,Potency,[10],inactive
same,Potency,[11],inactive
same,Potency,[12],inactive
same,Potency,[13],inactive
same,Potency,[15],inactive
same,Potency,[16],inactive
same,Potency,[20],inactive
same,Potency,[17],inactive
CC(=O)Nc1ccccc1C,Potency,[1],inactive
same,Potency,[2],inactive
same,max response,[3],1.18%
same,Potency,[4],inactive
same,Potency,[19],inactive
same,Potency,[6],inactive
same,Potency,[7],inactive
same,Potency,[8],inactive
same,Potency,[9],inactive
same,Potency,[10],inactive
same,Potency,[11],inactive
same,Potency,[12],inactive
same,Potency,[13],inactive
same,Potency,[14],inactive
same,Potency,[15],inactive
same,Potency,[16],inactive
same,Potency,[20],inactive
same,Potency,[17],inactive
same,Potency,[18],inactive
CCOC(=O)c1ccccc1C,Potency,[1],inactive
same,Potency,[2],inactive
same,max response,[3],-14.1%
same,Potency,[4],inactive
same,Potency,[19],inactive
same,Potency,[6],inactive
same,Potency,[7],inactive
same,Potency,[8],inactive
same,Potency,[9],inactive
same,Potency,[10],inactive
same,Potency,[11],inactive
same,Potency,[12],inactive
same,Potency,[13],inactive
same,Potency,[14],inactive
same,Potency,[15],inactive
same,Potency,[16],inactive
same,Potency,[20],inactive
same,Potency,[17],inactive
same,Potency,[18],inactive
O=S(=O)(c1ccccc1)c1ccc(Cl)cc1,Potency,[1],inactive
same,Potency,[2],inactive
same,max response,[3],-0.98%
same,Potency,[4],inactive
same,Potency,[19],inactive
same,Potency,[6],inactive
same,Potency,[7],inactive
same,Potency,[8],inactive
same,Potency,[9],inactive
same,Potency,[10],inactive
same,Potency,[11],inactive
same,Potency,[12],inactive
same,Potency,[13],inactive
same,Potency,[15],inactive
same,Potency,[16],inactive
same,Potency,[20],inactive
same,Potency,[17],inactive
same,Potency,[18],inactive
CC(N)CN (stereo not given),Potency,[1],inactive
same,Potency,[2],inactive
same,max response,[3],2.08%
same,Potency,[4],inactive
same,Potency,[19],inactive
same,Potency,[6],inactive
same,Potency,[7],inactive
same,Potency,[8],inactive
same,Potency,[9],inactive
same,Potency,[10],inactive
same,Potency,[11],inactive
same,Potency,[12],inactive
same,Potency,[13],inactive
same,Potency,[14],inactive
same,Potency,[15],inactive
same,Potency,[16],inactive
same,Potency,[20],inactive
same,Potency,[17],inactive
same,Potency,[18],inactive
O=C(O)c1c(O)c(-c2ccccc2)nc2ccccc12,Potency,[1],inactive
same,Potency,[2],inactive
same,max response,[3],0.412%
same,Potency,[4],inactive
same,Potency,[5],inactive
same,Potency,[6],inactive
same,Potency,[7],inactive
same,Potency,[8],inactive
same,Potency,[9],inactive
same,Potency,[10],inactive
same,Potency,[11],inactive
same,Potency,[12],inactive
same,Potency,[13],inactive
same,Potency,[14],inactive
same,Potency,[15],inactive
same,Potency,[16],inactive
same,Potency,[20],inactive
same,Potency,[17],inactive
same,Potency,[18],inactive
Cc1nccn1-c1ccc(Sc2cccc(C3(C(N)=O)CCOCC3)c2)cc1,Potency,[1],1380 nM (active)
same,Potency,[2],inactive
same,Potency,[3],1230 nM (active)
same,Potency,[4],inactive
same,Potency,[19],inactive
same,Potency,[6],inactive
same,Potency,[8],inactive
same,Potency,[9],inactive
same,Potency,[10],inactive
same,Potency,[12],inactive
same,Potency,[14],1380 nM (active)
same,Potency,[16],inactive
same,Potency,[20],inactive
same,Potency,[17],inactive
CCN(Cc1cccc(S(=O)(=O)O)c1)c1ccc(C(=C2C=CC(=[N+](CC)Cc3cccc(S(=O)(=O)[O-])c3)C=C2)c2ccccc2)cc1,Potency,[1],inactive
same,Potency,[2],inactive
same,max response,[3],3.22%
same,Potency,[4],inactive
same,Potency,[5],inactive
same,Potency,[6],inactive
same,Potency,[7],inactive
same,Potency,[9],inactive
same,Potency,[10],inactive
same,Potency,[11],inactive
same,Potency,[12],inactive
same,Potency,[13],inactive
same,Potency,[14],inactive
same,Potency,[15],inactive
same,Potency,[16],inactive
same,Potency,[17],inactive
same,Potency,[18],inactive
